From PubChem BioAssay (Tox21)
Activity calls are given as the source filed them. Calls follow the shape of the dose curve; as a rule, active = well fitted inhibition curve with a large enough effect in the repeat runs (not every such curve was filed as active); inconclusive = weak or mixed curves; inactive = flat fitted curve, though single readings scatter.

biological target: Thyrotropin-releasing hormone receptor (Homo sapiens) (UniProt P34981); test: qHTS assay to identify small molecule antagonists of the thyrotropin-releasing hormone receptor (TRHR) signaling pathway (AID 1346877); conditions: TRHR-HEK293, TRH-induced calcium fluorescence, antagonist mode; series mostly up to 51.3 µM
Sequence (P34981 whole entry, looked up): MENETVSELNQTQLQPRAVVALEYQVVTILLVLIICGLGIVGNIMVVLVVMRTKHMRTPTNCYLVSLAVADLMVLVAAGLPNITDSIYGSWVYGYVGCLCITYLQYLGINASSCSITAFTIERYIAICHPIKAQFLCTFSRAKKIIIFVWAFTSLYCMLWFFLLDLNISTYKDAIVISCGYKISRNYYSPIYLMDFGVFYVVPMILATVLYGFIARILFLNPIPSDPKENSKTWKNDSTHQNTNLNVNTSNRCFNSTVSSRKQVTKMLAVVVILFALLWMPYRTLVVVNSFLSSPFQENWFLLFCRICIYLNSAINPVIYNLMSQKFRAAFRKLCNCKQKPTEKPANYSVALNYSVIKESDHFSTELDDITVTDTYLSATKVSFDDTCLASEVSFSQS
Text: National Center for Advancing Translational Sciences [NCATS]
NIH Chemical Genomics Center [NCGC]
U.S. Environmental Protection Agency [EPA]
National Institutes of Environmental Health Sciences [NIEHS]
National Toxicology Program [NTP]
U.S. Food and Drug Administration [FDA]
Thyrotropin-releasing hormone (TRH) receptor (TRHR) is a G-protein-coupled receptor which binds the tripeptide thyrotropin releasing hormone. TRHR is found in the brain and, when bound by TRH, acts (through phospholipase C) to increase intracellular inositol trisphosphate. It plays a crucial role in the anterior pituitary where it controls the synthesis and secretion of thyroid stimulating hormone and prolactin. The TRHR-Hek293 assay is a cell-based assay, and it has the potential to screen G protein-coupled receptors. A compound/drug can either activate (agonist) or suppress (antagonist) GPCRs that can be monitored by levels of intracellular calcium. In this assay, the Tox21 10K compound library was screened to identify potential TRHR antagonists.
Tox21 Assay Protocol Summary:
The TRHR-Hek293 cells were dispensed at 1500cells/4uL/well in 1536-well black-clear bottom plates using a Multidrop dispenser. After the assay plates were incubated at a 37 C/5% CO2 incubator for 18 hours, 4 uL of Dye-Loading Solution was added to each well. The plates were incubated at 37 C for 2 hours. For agonist mode, 23 nL of compounds dissolved in DMSO, positive controls or DMSO only was transferred to the assay plate by a pin tool. The fluorescence intensity in the plates was measured using FDSS 7000EX kinetic plate reader for 3 min at 1 sec intervals. For antagonist mode, 23 nL of compounds dissolved in DMSO, positive controls or DMSO only was transferred to the assay plate by a pin tool. After 5 min incubation at room temperature, 1 uL of TRH was added on the top of the cell/compound mixtures to achieve a final agonist concentration of 1 nM. The fluorescence intensity in the plates was measured using FDSS 7000EX kinetic plate reader for 3 min at 1 sec intervals. Each test compound was measured at 15 concentrations and in triplicates.

| Structure (SMILES) | outcome |
| --- | --- |
| C=C(C)CS(=O)(=O)O | inactive |
| Cc1sccc1Br | inactive |
| CC(C)(O)C#CC(C)(C)O | inactive |
| O=Cc1cccc([N+](=O)[O-])c1 | inactive |
| COC(=O)c1ccc(C)cc1C1=NC(C)(C(C)C)C(=O)N1 (stereo not given) | inactive |
| CN(C)CCCNCCCN(C)C | inactive |
| CCCN1CCCC[C@H]1C(=O)Nc1c(C)cccc1C | inactive |
| COC(=O)c1cc(C(=O)OC)cc(S(=O)(=O)O)c1 | inactive |
| COC(=O)[C@@H](N)Cc1ccc(O)c(O)c1 | inactive |
| C/C=C(\C)C#N | inactive |
| CS(=O)(=O)O | inactive |
| O=C1CCCC(=O)C1 | inactive |
| C[C@@H]1CCN(C(=O)[C@H](CCCN=C(N)N)NS(=O)(=O)c2cccc3c2NC[C@H](C)C3)[C@@H](C(=O)O)C1 | inactive |
| NC(=O)COCCN1CCN(C(c2ccccc2)c2ccc(Cl)cc2)CC1 (stereo not given) | inactive |
| CCn1ccnc1CC1COc2ccccc2O1 (stereo not given) | inactive |
| Cc1ccc(C#N)cc1 | inactive |
| c1ccc(CC2=NCCN2)cc1 | inactive |
| CN1C(=O)N(C)C(O)C1O (stereo not given) | inactive |
| O=c1n(CCO)c(=O)n(CCO)c(=O)n1CCO | inactive |
| O=C[C@H](O)[C@@H](O)[C@H](O)[C@H](O)CO | inactive |

| Structure (SMILES) | outcome |
| --- | --- |
| CCC(=O)OC(C)c1ccccc1 (stereo not given) | inactive |
| COC(=O)CC(C)=O | inactive |
| CCOC(=O)[C@H](CCc1ccccc1)N[C@@H](C)C(=O)N1[C@H](C(=O)O)C[C@@H]2CCC[C@@H]21 | inactive |
| CCOC(=O)c1ccc(C)cc1 | inactive |
| CCN1CCC[C@H]1CNC(=O)c1cc(S(N)(=O)=O)ccc1OC | inactive |
| CCOC(=O)c1cccc(N)c1 | inactive |
| CN(C)CCCSc1ccccc1NC(=O)/C=C/c1ccccc1 | inactive |
| COc1ccc2c(c1)c(CC(=O)OCC(=O)O)c(C)n2C(=O)c1ccc(Cl)cc1 | inactive |
| O=c1cc(CO)occ1O | inactive |
| CCCCNC(=O)NCCCC | inactive |
| CN1CCCC1 | inactive |
| COC(=O)CCSCCC(=O)OC | inactive |
| COC(=O)C1=C(C)NC(C)=C(C(=O)OC)C1c1ccccc1[N+](=O)[O-] | inactive |
| CN1CCN(c2cc3c(cc2F)c(=O)c(C(=O)O)cn3-c2ccc(F)cc2)CC1 | inactive |
| O=C(O)CCCl | inactive |
| CC/C=C\CC/C=C/CO | inactive |
| FC(F)OC(Cl)C(F)(F)F (stereo not given) | inactive |
| C[C@H](NC(CCc1ccccc1)C(=O)O)C(=O)N1CCC[C@H]1C(=O)O (stereo not given in full) | inactive |
| C=CCOCC(CC)(CO)COCC=C | inactive |
| O=C1CCCCCCCCCCCN1 | inactive |
